Measured values: the supplement of paper PMC9588786
Counter-ions that a name gives are not always drawn. ± gives the standard deviation of the averaged measurements.
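Note: viability read as CCK-8 absorbance at 450 nm in cells co-exposed to the GPX4 inhibitor RSL3, relative to a 0.01% DMSO vehicle control.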

What follows are compounds tested on HT-1080 (assay: relative cell viability with RSL3 co-treatment (fraction of control); higher = stronger protection from RSL3-induced ferroptosis (higher viability)). Conditions: 10 µM.
CNC(=O)c1cc(Oc2ccc3nc(N[C@@H]4CCCC[C@H]4O)sc3c2)ccn1 gave a relative cell viability of 0.767 ± 0.05.
With CC[C@@H]1C(=O)N(C)c2cnc(Nc3ccc(C(=O)NC4CCN(C)CC4)cc3OC)nc2N1C1CCCC1 the relative cell viability was 0.553 ± 0.031.
CNC(=O)c1cccc(-c2ccc3c(N4CCOC[C@@H]4C)nc(N4CCOC[C@@H]4C)nc3n2)c1 [Vistusertib (AZD2014)] was tested, and the relative cell viability was 0.52 ± 0.18.
COc1cc2c(Nc3ccc(NC(=O)c4ccccc4)cc3)ncnc2cc1OCCCN1CCOCC1 gave a relative cell viability of 0.717 ± 0.23.
In the case of CNC(=O)c1cc(COc2nnc(Nc3ccc(Cl)cc3)c3ccoc23)ccn1 [Telatinib], the relative cell viability is reported as 0.623 ± 0.057.
COc1ncc(-c2ccc3nccc(-c4ccnnc4)c3c2)cc1NS(=O)(=O)c1ccc(F)cc1F showed a relative cell viability of 0.24 ± 0.14.
Work on Cc1ncc(-c2ccnc(Nc3ccc(S(C)(=O)=O)cc3)n2)n1C(C)C yielded a relative cell viability of 0.43 ± 0.095.
O=c1cc(-c2ccccc2)oc2c(O)c(O)ccc12 [7,8-Dihydroxyflavone] was tested, and the relative cell viability was 0.713 ± 0.011.
With CC(C)Nc1cc(-c2c[nH]c(C(=O)N[C@H](CO)c3cccc(Cl)c3)c2)c(Cl)cn1 the relative cell viability was 0.753 ± 0.076.
Work on Cc1cc([C@@H](C)Nc2ccccc2C(=O)O)c2nc(N3CCOCC3)cc(=O)n2c1 yielded a relative cell viability of 0.593 ± 0.18.
With COc1cc2c(Oc3ccc(NC(=O)C4(C(=O)Nc5ccc(F)cc5)CC4)cc3F)ccnc2cc1OCCCN1CCOCC1 the relative cell viability was 0.287 ± 0.064.
O=c1sn(-c2cccc3ccccc23)c(=O)n1Cc1ccccc1 [Tideglusib] showed a relative cell viability of 0.74 ± 0.035.
Work on S=C(NCc1ccc2c(c1)OCO2)N1CCN(c2ncnc3c2oc2ccccc23)CC1 [Amuvatinib (MP-470)] yielded a relative cell viability of 0.55 ± 0.072.
Compound CCc1cncnc1N1CCN(Cc2nc3ccc(C(F)(F)F)cc3[nH]2)CC1 has a relative cell viability of 0.653 ± 0.083.
For CC(C)n1nc(-c2ccc3oc(N)nc3c2)c2c(N)ncnc21, the relative cell viability was 0.787 ± 0.058.
Nc1cccc(S(=O)(=O)N2CCCN(S(=O)(=O)c3ccc4c(c3)OCCO4)CC2)c1 showed a relative cell viability of 0.767 ± 0.049.
Cc1nc(Nc2cnn(C3CCNCC3)c2)nc2c1N(C)C(=O)c1cc3ccccc3cc1N2C showed a relative cell viability of 0.627 ± 0.09.
Work on C[C@H](Nc1ncnc2nc[nH]c12)c1cc2cccc(Cl)c2c(=O)n1-c1ccccc1 [Duvelisib (IPI-145, INK1197)] yielded a relative cell viability of 0.717 ± 0.025.
In the case of N=C(N)NC(=N)NCCc1ccccc1 [Phenformin HCl], the relative cell viability is reported as 0.877 ± 0.042.
With C[C@]1(O)C[C@@H](c2nc(-c3ccc4ccc(-c5ccccc5)nc4c3)c3c(N)nccn32)C1 [Linsitinib (OSI-906)] the relative cell viability was 0.587 ± 0.029.
Cc1cc2c(F)c(Oc3ncnn4cc(OC[C@@H](C)OC(=O)[C@H](C)N)c(C)c34)ccc2[nH]1 gave a relative cell viability of 0.653 ± 0.095.
Work on CNC(=O)c1cc(Oc2ccc(NC(=O)Nc3ccc(Cl)c(C(F)(F)F)c3)c(F)c2)ccn1 [Regorafenib (BAY 73-4506)] yielded a relative cell viability of 0.483 ± 0.086.
In the case of O=C(O)c1ccc(-c2c[nH]c3ncc(-c4ccccc4)cc23)cc1C1CCCC1, the relative cell viability is reported as 0.81 ± 0.017.
For O=C(Nc1cccnc1)c1cc(-c2ccnc(F)c2)ccc1OCc1ccccc1, the relative cell viability was 0.627 ± 0.06.
Nc1nc(N)c2nc(-c3cccc(O)c3)c(-c3cccc(O)c3)nc2n1 was tested, and the relative cell viability was 0.72 ± 0.03.
Work on Cc1nc(Nc2n[nH]c3c2CN(C(=O)N[C@H](CN(C)C)c2ccccc2)C3(C)C)c2sccc2n1 yielded a relative cell viability of 0.557 ± 0.032.
CS(=O)(=O)CCNCc1ccc(-c2ccc3ncnc(Nc4ccc(OCc5cccc(F)c5)c(Cl)c4)c3c2)o1 showed a relative cell viability of 0.673 ± 0.032.
Compound CNCc1ccc(-c2cc(-c3nc(-c4ccc(S(=O)(=O)C(C)C)cc4)cnc3N)on2)cc1 has a relative cell viability of 0.47 ± 0.026.
In the case of C=CC(=O)Nc1cccc(Nc2nc(Nc3ccc(OCCOC)cc3)ncc2F)c1, the relative cell viability is reported as 0.563 ± 0.078.
With Clc1ccc(C2(c3ccc(-c4cn[nH]c4)cc3)CCNCC2)cc1 the relative cell viability was 0.373 ± 0.068.
O=C(Nc1cccc(Cl)c1)Nc1ncc(CCNc2ncnc3ccsc23)s1 [SNS-314 Mesylate] gave a relative cell viability of 0.217 ± 0.015.
In the case of CC(C)c1cnn2c(NCc3ccccc3)cc(NCCCCCCN)nc12, the relative cell viability is reported as 0.623 ± 0.085.
CN1CCN(S(=O)(=O)c2ccc(-c3cnc(N)c(C(=O)Nc4cccnc4)n3)cc2)CC1 gave a relative cell viability of 0.56 ± 0.087.
For OC(c1cc(-c2ccc(Cl)cc2)nc2ccccc12)C1CCCCN1 (stereo not drawn) [Vacquinol-1], the relative cell viability was 0.0533 ± 0.035.
COc1ccc(C(=O)Nc2sc3c(c2C(N)=O)CCCC3)cc1OC gave a relative cell viability of 0.66 ± 0.087.
In the case of C#Cc1cccc(Nc2ncnc3cc(OCCOC)c(OCCO)cc23)c1, the relative cell viability is reported as 0.597 ± 0.081.
In the case of O=C(c1ccc(F)c(F)c1Nc1ccc(I)cc1F)N1CC(O)([C@@H]2CCCCN2)C1 [Cobimetinib (GDC-0973, RG7420)], the relative cell viability is reported as 0.797 ± 0.032.
In the case of O=S(=O)(NCCNC/C=C/c1ccc(Br)cc1)c1cccc2cnccc12, the relative cell viability is reported as 0.577 ± 0.045.
